Test systems include HCT-15 colon; SNB-75 CNS; SNB-19 CNS; U251 CNS; PC-3 prostate; SK-MEL-5 melanoma; UACC-62 melanoma; LOX IMVI melanoma; SK-MEL-28 melanoma; SK-MEL-2 melanoma; EKVX NSCLC; SN12C renal; UO-31 renal; TK-10 renal; ACHN renal; CAKI-1 renal; A498 renal; CCRF-CEM leukemia; MOLT-4 leukemia.
Experiment in all cases: NCI-60 one-dose screen, 48 h (100 = growth as untreated, 0 = no growth, -100 = all killed)
What all share (details): 10 µM unless noted

This is part of a sample that, as a whole, favours compounds with a hit. Of some 83,000 tested, about 20% had one in any assay.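 Percent growth is the endpoint: 0 to 100 indicates growth inhibition (40 means 60% inhibition), 0 means no net growth, and negative values indicate cell death.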 Values without a mark were called inactive. The source made the active and inactive calls. Rule for the calls: active = growth percent below 10; inactive = the rest.

Consider `O=C(Nc1ccc2[nH]ncc2c1)c1csc(Nc2ccccc2)n1`, for which the growth with HCT-15 colon is 16.9%; in the assay with SNB-75 CNS, 36%; in the assay with SNB-19 CNS it was 30.1%; in the assay with U251 CNS, 28.7%; in the assay with PC-3 prostate, 38.7%; in the assay on SK-MEL-5 melanoma, 12.3%. For the same molecule, the growth is 26.8% with UACC-62 melanoma; 40.8% in the assay with LOX IMVI melanoma; 64.1% in the assay with SK-MEL-28 melanoma; 29.6% in the assay with SK-MEL-2 melanoma; 45.8% in the assay on EKVX NSCLC; 41.1% in the assay with SN12C renal. The growth in the assay with UO-31 renal is 45.5%; with TK-10 renal it was 48.1%; with ACHN renal, 56.5%; in the assay on CAKI-1 renal, 36.5%; in the assay with A498 renal, 22.2%; with CCRF-CEM leukemia it was 19.4%. Moreover, the growth with MOLT-4 leukemia is 43.9%.
With `Oc1cccc(-c2nc(-c3n[nH]c(=S)n3-c3ccccc3)cc3c2[nH]c2ccccc23)c1`, the growth is 20.3% in the assay on HCT-15 colon; -11.5% (active) in the assay on SNB-75 CNS; 24.2% with SNB-19 CNS; 14% in the assay with U251 CNS; 30% with PC-3 prostate; 9.76% (active) in the assay on SK-MEL-5 melanoma. Also, the growth was 32% with UACC-62 melanoma; 8.16% (active) in the assay on LOX IMVI melanoma; 31.4% in the assay with SK-MEL-28 melanoma; -9.51% (active) in the assay with SK-MEL-2 melanoma; 50.3% with EKVX NSCLC; 44.9% in the assay with SN12C renal. Moreover, the growth in the assay on UO-31 renal is 49.6%; with TK-10 renal, 47.9%; in the assay on ACHN renal, 53%; in the assay on CAKI-1 renal, 64.6%; in the assay with A498 renal, -14.8% (active); in the assay with CCRF-CEM leukemia, 21.3%. Besides, the growth in the assay with MOLT-4 leukemia is 26.2%.
On to `C#CCOc1ccc(C2=NN(C)C3N=C(Cl)c4ncn(C)c4N23)cc1OCC#C` (stereo not given), for which the growth is 92.1% in the assay with HCT-15 colon; 97.6% with SNB-75 CNS; 103% with SNB-19 CNS; 98.7% in the assay on U251 CNS; 91.1% with PC-3 prostate; 86.1% with SK-MEL-5 melanoma. The growth is 84.3% in the assay on UACC-62 melanoma; 96.5% with SK-MEL-28 melanoma; 105% in the assay on SK-MEL-2 melanoma; 102% with EKVX NSCLC; 97.6% with SN12C renal; 74.6% in the assay on UO-31 renal. The growth was 99% with TK-10 renal; 89.6% with ACHN renal; 103% in the assay with CAKI-1 renal; 85.4% in the assay with A498 renal; 87.4% with CCRF-CEM leukemia; 82.9% in the assay on MOLT-4 leukemia.
As for `O=C(CNc1ncco1)Nc1ccc(S(=O)(=O)c2ccc(NC(=O)CNc3ncco3)cc2)cc1`, the growth was -49.6% (active) in the assay on HCT-15 colon; 42.1% in the assay on SNB-75 CNS; 19.7% with SNB-19 CNS; -92.1% (active) with U251 CNS; 40.1% with PC-3 prostate; -60.4% (active) in the assay on SK-MEL-5 melanoma. Besides, the growth in the assay with UACC-62 melanoma is -19.9% (active); in the assay with LOX IMVI melanoma, -81.8% (active); in the assay on SK-MEL-28 melanoma, 58.1%; with SK-MEL-2 melanoma it was -6.97% (active); in the assay on EKVX NSCLC, 50.4%; in the assay with SN12C renal it was 8.32% (active). Also, the growth in the assay on UO-31 renal was 41.1%; with TK-10 renal, 54.4%; with ACHN renal, 30.5%; with CAKI-1 renal, -51.6% (active); in the assay on A498 renal, 100%; with CCRF-CEM leukemia, 0.572% (active). In the assay on MOLT-4 leukemia, the growth is 5.92% (active).
In the case of `C=C1/C(=C\C=C2/CCC[C@]3(C)[C@@H]([C@H](C)CCCC(C)(C)O)CC[C@@H]23)C[C@@H](OC(=O)CBr)C[C@@H]1O`, the growth in the assay with HCT-15 colon was 54.6%; in the assay with SNB-75 CNS, 49.1%; in the assay with SNB-19 CNS, 94.6%; in the assay on U251 CNS, 70.6%; in the assay with PC-3 prostate, 40%; in the assay with SK-MEL-5 melanoma, 84.7%. For the same molecule, the growth is 69% with UACC-62 melanoma; -50.9% (active) with LOX IMVI melanoma; 93.6% with SK-MEL-28 melanoma; 99.7% with SK-MEL-2 melanoma; 52.4% with EKVX NSCLC; 85.2% in the assay on SN12C renal. The growth in the assay on UO-31 renal was -100% (active); in the assay with TK-10 renal, 88.2%; in the assay with ACHN renal it was -29.7% (active); with CAKI-1 renal, -30.4% (active); in the assay on A498 renal, 86.2%; in the assay with CCRF-CEM leukemia it was -50.7% (active). The growth in the assay with MOLT-4 leukemia was -52.6% (active).
In the case of `CC(=O)O[C@H]1C[C@@]2(C)[C@@H](C[C@@H](O)[C@H]3[C@@]4(C)CC[C@H](N5CCCC5)[C@@H](C)[C@@H]4CC[C@@]32C)/C1=C(\CCC=C(C)C)C(=O)O`, the growth with HCT-15 colon is 94.5%; with SNB-75 CNS, 97.7%; in the assay with SNB-19 CNS, 99.6%; in the assay with U251 CNS, 99.5%; in the assay with PC-3 prostate, 92.8%; in the assay on UACC-62 melanoma, 94.9%. In addition, the growth was 97% with LOX IMVI melanoma; 92.9% in the assay on SK-MEL-28 melanoma; 100% in the assay on SK-MEL-2 melanoma; 94% in the assay on EKVX NSCLC; 98.4% in the assay on SN12C renal; 81.2% in the assay with UO-31 renal. Also, the growth with TK-10 renal is 95.1%; in the assay on ACHN renal, 102%; with CAKI-1 renal, 91.6%; with A498 renal, 104%; in the assay on CCRF-CEM leukemia, 42.8%; in the assay on MOLT-4 leukemia, -57.9% (active).
Take `COc1nc2ccccc2cc1/C=[N+](\[O-])c1ccccc1`: the growth in the assay on HCT-15 colon is 19%; in the assay on SNB-75 CNS it was 73%; in the assay with SNB-19 CNS, 81.8%; in the assay on U251 CNS it was 56%; in the assay with PC-3 prostate, 60.3%; in the assay on SK-MEL-5 melanoma, 73.4%. Also, the growth with UACC-62 melanoma is 62.8%; in the assay with LOX IMVI melanoma, 40.1%; with SK-MEL-28 melanoma it was 101%; in the assay with SK-MEL-2 melanoma it was 87.8%; with EKVX NSCLC it was 87%; with SN12C renal, 59.1%. The growth in the assay with UO-31 renal is 43.9%; in the assay with TK-10 renal, 79.6%; in the assay with ACHN renal, 86.1%; in the assay with CAKI-1 renal it was 79.8%; in the assay with A498 renal, 90.3%; in the assay with CCRF-CEM leukemia it was 13.1%. Besides, the growth in the assay with MOLT-4 leukemia is 29.5%.
For the molecule `COc1cc(C(=O)n2nc(NCCCc3ccccc3)c3cc(N)ccc32)cc(OC)c1OC`, the growth is 90.8% in the assay on HCT-15 colon; 85.2% with SNB-75 CNS; 101% in the assay with SNB-19 CNS; 100% in the assay on U251 CNS; 79% in the assay on PC-3 prostate; 89.4% in the assay on SK-MEL-5 melanoma. Also, the growth in the assay on UACC-62 melanoma was 92.2%; in the assay with LOX IMVI melanoma, 79.9%; in the assay with SK-MEL-28 melanoma, 96.4%; in the assay on SK-MEL-2 melanoma it was 87.6%; with EKVX NSCLC it was 87.3%; in the assay with SN12C renal, 99.3%. In addition, the growth is 68.6% in the assay with UO-31 renal; 97.7% in the assay with TK-10 renal; 91.3% in the assay on ACHN renal; 92.6% in the assay with CAKI-1 renal; 88.7% in the assay on A498 renal; 69.4% in the assay on CCRF-CEM leukemia. Also, the growth in the assay with MOLT-4 leukemia was 78.6%.

The values above are taken from PubChem BioAssay (NCI).
